IMPase cell inh = IMPase inhibition in cells; P97697; CHO-M1 cells, IP1 accumulation, HTRF TR-FRET ratio; inhibition (IP1 accumulation), % at 46.1 µM; 120,000 tested, under 10 active; AID 901; active means well fitted curve in the direction sought with a large enough effect in the signal ratio, not every such curve was filed as active; inconclusive means small, poorly fitted or top-dose-only effect, or a change in a side signal; inactive means no such curve, though single readings can be large or run the other way; the % refers to the signal ratio;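 further: cells stimulated with carbachol in lithium chloride buffer; plate controls were DMSO basal wells for no effect and reference inhibitor wells for full effect; higher means more IMPase inhibition seen as more IP1 and lower FRET ratio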
Target sequence (P97697 whole entry, looked up): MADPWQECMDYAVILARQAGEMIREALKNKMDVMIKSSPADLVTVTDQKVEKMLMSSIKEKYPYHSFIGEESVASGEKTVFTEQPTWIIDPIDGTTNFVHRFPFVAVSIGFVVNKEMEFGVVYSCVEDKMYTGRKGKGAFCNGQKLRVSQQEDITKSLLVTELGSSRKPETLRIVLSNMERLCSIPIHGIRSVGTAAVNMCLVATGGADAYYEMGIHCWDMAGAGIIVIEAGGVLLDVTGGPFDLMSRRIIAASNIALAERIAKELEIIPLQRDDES
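Seeded CHO-M1 cells were dosed with compound at up to 46 uM, stimulated with carbachol for 30 min, then lysed in IP-One detection reagents. Higher IP1 lowers the TR-FRET signal.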
HPGD block = blocks human HPGD enzyme activity | P15428 | purified HPGD, NADH fluorescence kinetic, PGE2 substrate | Potency, µM, without a hit: at the highest dose activity change, negative = inhibition, most hits filed as inhibitors | 4.3% of 150,000 active; active means well fitted inhibition curve with a large enough effect, not every such curve was filed as active; inconclusive means small, poorly fitted or top-dose-only effect, or another doubt; inactive means no such curve, though single readings can be large or run the other way; further: potency means the concentration at half of the fitted maximal effect; on the % scale 0 is the no-effect control and ±100 the full control effect
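NADH formation kinetics: reaction with 30 uM PGE2 and 1 mM NAD+ (final), 20 nM enzyme, Tris-HCl pH 8 with Tween 20, after 15 min compound preincubation at room temperature. Fluorescence change, last versus first of five reads.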
HTT ATP protect = cytoprotection in Huntington HTT-Q103 PC12 cell model. PC12 HTT-Q103 induced, cytoprotection, ATP luminescence, 40 h. Potency, µM (top dose mostly 56.4 µM), without a hit: cytoprotection (ATP increase), most hits filed as activators. 0.14% of 230,000 active; further: potency means the concentration at half of the fitted maximal effect; % of control where 0% means no effect; nearly all actives have a fitted effect of over 45% in size
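PC12 cells stably carrying ecdysone-inducible Htt exon 1 (Q103)–GFP were induced with 100 nM tebufenozide (final) alongside library compounds in a dose series. Cytoprotection was scored as retained ATP by ATPlite luminescence.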
HttQ103 aggreg = mutant huntingtin aggregation inhibition | PC12 HttQ103-GFP aggregates, Acumen cytometry, 40 h | Potency, µM (series often up to 46.1 µM), inactives show top-dose activity change, negative = inhibition, hits mostly inhibitors | 1.1% of 220,000 active | AID 1688; further: potency means the concentration at half of the fitted maximal effect; on the % scale 0 is the no-effect control and ±100 the full control effect; nearly all actives have a fitted effect of over 60% in size
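Compounds (qHTS titration) were added to PC12 cells expressing an ecdysone-driven HTT exon 1 Q103–GFP fusion after induction with 100 nM tebufenozide. Aggregate formation was measured as GFP objects in cell lysates.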
IMPase Li cell = membrane-permeable IMPase blocker, potentiated with lithium; 0.35% of 210,000 active; Potency, µM (doses to about 59.4 µM), inactives show at the highest dose activity, negative = IMPase inhibition, actives largely listed as inhibitors; CHO-M1 cells, IP1 TR-FRET (IP-One), carbachol + lithium;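 further: IP1 builds up when IMPase is blocked and the TR-FRET signal falls; potency means the concentration at half of the fitted maximal effect; plate controls were basal vehicle for no effect and high inhibitor control for full effect; nearly all actives have a fitted effect of over 50% in size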
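Test compounds were applied to CHO-M1 cells previously cultured for 16–30 h at 2000 per well. A small lithium amount accompanied them; after 30 min at 37C, IP1 was quantified by TR-FRET.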
ALDH1A1 block = inhibitors of human aldehyde dehydrogenase 1A1. Potency, µM (top dose mostly 75.3 µM), for the others: at the highest dose activity, negative = inhibition, hits mostly inhibitors. 7.3% of 220,000 active. AID 1030. Purified ALDH1A1, NADH fluorescence, propionaldehyde substrate. P00352; active means well fitted inhibition curve with a large enough effect, not every such curve was filed as active; inconclusive means small, poorly fitted or top-dose-only effect, or another doubt; inactive means no such curve, though single readings can be large or run the other way;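 further: potency means the concentration at half of the fitted maximal effect; plate controls were no enzyme wells and a reference inhibitor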
Target sequence (P00352 whole entry, looked up): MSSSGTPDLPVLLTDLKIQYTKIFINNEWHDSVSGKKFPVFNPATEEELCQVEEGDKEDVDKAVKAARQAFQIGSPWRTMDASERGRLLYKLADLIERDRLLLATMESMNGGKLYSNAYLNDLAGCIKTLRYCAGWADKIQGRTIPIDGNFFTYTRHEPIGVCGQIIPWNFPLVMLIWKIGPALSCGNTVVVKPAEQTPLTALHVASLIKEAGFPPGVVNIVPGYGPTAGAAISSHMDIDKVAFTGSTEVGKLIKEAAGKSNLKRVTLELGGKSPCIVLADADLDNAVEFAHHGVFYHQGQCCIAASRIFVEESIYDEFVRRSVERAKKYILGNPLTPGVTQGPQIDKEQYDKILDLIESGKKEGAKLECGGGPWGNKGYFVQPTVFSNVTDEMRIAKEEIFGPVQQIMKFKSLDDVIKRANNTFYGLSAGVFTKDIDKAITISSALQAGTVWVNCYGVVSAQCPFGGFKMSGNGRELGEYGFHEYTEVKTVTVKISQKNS
The depositor's hits bear a star; ? = inconclusive; . = no result shown; [ ] = remark or other dose. Only some compounds are listed: those with a hit (about 9.4% of all), similar ones and a draw of the others. Unless noted, the call rests on the fitted dose curve; in most records, active means well fitted curve in the direction sought with a large enough effect; inconclusive means small, poorly fitted or top-dose-only effect, or another doubt; inactive means no such curve, though single readings can be large; an effect the other way counts as inactive or inconclusive.

SMILES	IMPase cell inh	HPGD block	HTT ATP protect	HttQ103 aggreg	IMPase Li cell	ALDH1A1 block
O=C(C1=C(O)C(=O)N(CCc2ccccc2)C1c1ccncc1)c1cc2ccccc2o1 (configuration not stated)	.	.	-45.2%[1.9 µM]	19.2%[9.22 µM]	4.47µM*	18.9µM*
COc1cc(NC(=O)CSc2nnnn2Cc2ccccc2)cc(OC)c1	.	.	2.9%[10 µM]	6.8%[9.22 µM]	8.9%	-4.7%
Cc1cc(F)ccc1S(=O)(=O)N(C(=O)c1ccncc1)c1ccc(OC(=O)c2ccncc2)cc1	.	.	12.4%	-10.0%	5.8%	5.8%
COc1cc(CC(=O)Nc2ccc(Cl)c(C(F)(F)F)c2)cc(OC)c1OC	.	-13.8%	21.9%[10 µM]	10µM*	5.2%	-2.8%
NC(=O)c1c(NC(=O)c2ccncc2)sc2c1CCCC2	.	.	-43.9%	-19.5%	12.3%	?
CC(Sc1nc2ccccc2s1)C(=O)NC1CCCc2ccccc21 (configuration not stated)	8.9	-3.7%	5.9%[10 µM]	?	13.9%	12.6µM*
CCn1c(SCC(=O)NCc2ccccc2)nc2ccccc2c1=O	-6.9	-9.2%	7.4%[10 µM]	-2.3%	5.6%[38.3 µM]	4.7%
CCCc1nc(SCC(=O)NNC(=O)C2CCCCC2)c2ccccc2n1	-6.9	-3.9%	32.2%	-3.0%	?	2.0%
C=C[C@H](N)CCC(=O)O	2.9	-9.2%	-40.8%[1.9 µM]	.	9.5%	-8.4%
CN(C)c1ncc2ncc(=O)n(Cc3ccc(F)cc3)c2n1	.	?	-53.5%	.	1.8%	?
O=c1ccc(Cl)n[nH]1	.	.	3.8%[10 µM]	-7.2%[9.22 µM]	.	.
Cc1cccc(CSc2nc3c(c(-c4cccs4)c2C#N)CN(C)CC3)c1	.	-5.1%	.	-14.4%	4.5%	?
COc1ccc(C(CC(=O)NCc2ccccc2)Sc2n[nH]c(-c3ccccc3)n2)cc1 (configuration not stated)	-6.1	7.94µM*	7.2%[10 µM]	4.0%	5.5%	9.5%
COC(=O)Oc1ccccc1C(=O)O	.	?	.	.	9.5%	-0.7%
COc1cc(/C=N/NC(=O)COc2cccc(F)c2)ccc1OS(=O)(=O)c1ccc(C)cc1	.	-22.4%	.	1.9%	7.1%	8.91µM*
CCc1cc2c(nc1CC)CCN(CC/C(C)=N/O[C@@H](C)c1cn([C@@H]3COC[C@@H]3O)nn1)C2	.	.	1.2%[10 µM]	.	.	0.1%[13.5 µM]
C=CCN1C(c2ccccc2)=CS/C1=C(/C#N)c1nnc(N2CCOCC2)n1-c1ccccc1	.	-28.5%	21.8%[10 µM]	5.9%	7.2%	5.62µM*
CCOc1cccc(C(=O)NC(=S)Nc2cccc(NC(=O)c3ccccc3Cl)c2)c1	.	-26.6%	?	2.8%	-13.4%	1.41µM*
CCOc1ccc(C(=O)NC(=S)Nc2ccc(NC(=O)CC)cc2)cc1[N+](=O)[O-]	.	-20.1%	35.3%[0.074 µM]	27.0%	2.6%	?
O=C(NCCCN1CCOCC1)c1ccc(CNS(=O)(=O)c2ccc(Br)cc2)cc1	.	-9.6%	.	-2.5%	24.4%	22.4µM*
OCC1OC(n2cnc3c(Cl)ncnc32)C(O)C1O (configuration not stated)	.	-2.9%	.	.	-1.8%	3.3%
Cc1ccc(S(=O)(=O)NCC(=O)OCN2C(=O)c3ccccc3C2=O)cc1	2.7	-5.9%	-5.8%	-9.8%[9.22 µM]	-4.0%[38.3 µM]	3.98µM*
COCCn1c(SCC(=O)N2CCc3ccccc3C2)nc2cc(Cl)ccc2c1=O	.	-12.6%	.	-31.8%	13.0%	?
O=C1C=CC(=O)N1c1ccc(O)cc1	.	.	3.8%[10 µM]	-3.0%[9.22 µM]	.	.
COc1ccc2nc(-c3ccc(N)cc3)[nH]c2c1	-1.3	?	-56.7%[10 µM]	-4.2%	-1.4%	6.31µM*
SMILES	IMPase cell inh	HPGD block	HTT ATP protect	HttQ103 aggreg	IMPase Li cell	ALDH1A1 block
Cc1cc(/C=C2\NC(=S)NC2=O)c(C)n1-c1cccnc1	.	.	-33.2%[10 µM]	-21.1%[9.22 µM]	.	22.9%
CC(/C=N/n1c(-c2cc(C)[nH]n2)n[nH]c1=S)=C\c1ccccc1	.	10µM*	-2.2%[10 µM]	-7.4%	3.3%	-13.7%
CCCc1cc(=O)oc2cc(C)cc(OCc3nn[nH]n3)c12	1.0	?	2.9%[0.074 µM]	2.3%	-16.3%[38.3 µM]	?
O=S(=O)(c1ccc(S(=O)(=O)N(Cc2cccs2)CC2CCCO2)cc1)N1CCCCC1 (configuration not stated)	7.3	-3.9%	-1.6%	-29.9%	27.8%[38.3 µM]	7.94µM*
O=[N+]([O-])/C=C/c1cn(Cc2ccccc2)c2ccccc12	23.3	-24.9%	-72.1%	?	22.9%[38.3 µM]	15.8µM*
COc1ccc(NC(=S)NC(=O)c2ccc(Br)o2)cc1	.	.	-40.8%	8.9%	1.9%	11.2µM*
C/C=C/c1ccc(OCCn2cncn2)c(OC)c1	-1.8	-5.0%	14.5%[10 µM]	-2.7%	-0.1%	25.1µM*
COc1ccc(N2CCN(C(=O)CSc3nnc(-c4cc5ccccc5cc4O)n3C)CC2)cc1	10.8	-16.1%	-19.5%	12.6µM*	3.5%[38.3 µM]	-6.7%
CCCCC[C@H](O)/C=C/[C@@H]1[C@H](C/C=C\CCCC(=O)O)[C@@H](O)C[C@H]1O	.	-8.3%	7.7%	.	-10.7%	3.3%
CC(C)c1ccccc1S(=O)(=O)c1cc(N)c2ncccc2c1[N+](=O)[O-]	.	-16.7%	7.94µM*	.	5.4%	-7.0%
COc1ccc(NC(=O)C2CCN(C(=O)c3ccc(OC)cc3)CC2)cc1	5.0	-9.8%	-8.0%	9.6%	34.0%[38.3 µM]	-4.0%
O=C(/C=C/c1ccccc1)NCCO	.	.	?	-7.5%	.	.
CC(C)(C)c1ccc(C(=O)NCCCN2CCN(CCCNC(=O)c3ccc(C(C)(C)C)cc3)CC2)cc1	.	-18.1%	-53.9%[10 µM]	7.08µM*	15.5%	?
Cc1cnc(NC(=O)c2ccc3c(c2)C(=O)N(Cc2ccco2)C3=O)s1	3.8	-8.1%	-11.3%	-4.2%	10.1%[38.3 µM]	?
O=C(Nc1nnc(COc2ccc(Cl)cc2)s1)c1cccs1	4.9	25.1µM*	-0.8%[10 µM]	11.3%	-3.1%	10µM*
COc1ccc(C)cc1NC(=O)CN(c1cc(C(F)(F)F)ccc1Cl)S(C)(=O)=O	13.1	.	.	.	.	.
CON(C)S(=O)(=O)c1ccc2c(c1)N(Cc1ccc(C)cc1)C(=O)C1CCCN21 (configuration not stated)	.	.	0.6%	2.7%[9.22 µM]	-6.7%	10µM*
S[C@@H]1CCCN(Cc2ccccc2)C1	.	-0.7%	17.3%[10 µM]	.	-2.5%	-8.2%[13.5 µM]
CCCc1noc2c1C(c1cc(Br)ccc1F)C(C#N)=C(N)N2 (configuration not stated)	.	.	-55.6%	39.3%	2.0%	11.2µM*
Nc1nc(SCc2ccc([N+](=O)[O-])cc2)c2ncn([C@@H]3O[C@H](CO)[C@H](O)[C@H]3O)c2n1	.	25.1µM*	.	.	-17.6%	-12.6%
CCCNC(=O)Cn1c(=O)/c(=C\c2ccc(-c3ccc([N+](=O)[O-])cc3)o2)s/c1=C\C(=O)C(C)(C)C	.	-11.2%	19.9%[10 µM]	14.1µM*	-20.0%	3.7%
O=C(N/N=C/c1cc2c(cc1Cl)OCO2)c1ccc2c(c1)OCCO2	.	.	-3.3%[10 µM]	-0.9%[9.22 µM]	.	.
O=C(C[C@@H]1C=Cc2ccccc2N1C(=O)c1ccccc1)c1ccccc1	.	-17.1%	13.0%[10 µM]	.	28.0%	?

Screening results: PubChem, National Center for Advancing Translational Sciences (NCATS)
